# Screening data deposited in PubChem BioAssay by National Center for Advancing Translational Sciences (NCATS).
# In the library only some 3% were active in any assay of this set; here they are far more common.
# Nrf2 ARE act: activates Nrf2 signaling; AID 624171; Potency, µM (series often up to 46.1 µM), without a hit: top-dose activation, actives largely listed as activators; 410,000 tested, 0.31% active; AREc32 ARE-luciferase reporter (MCF7-derived line), luminescence, 24 h; note: potency is the fitted concentration of half-maximal effect; % of control where 0% means no effect; nearly all actives have a fitted effect of over 65% in size
#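 AREc32_Fluc, 1000 cells/well, OPTI-MEM + 5% FBS, o/n 37 deg C 5% CO2; 23 nL cpd by pin tool, 24 hr; Steady-Glo 30 min RT, luminescence.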
# DRD3 antagonist: D3 dopamine receptor (human) antagonism; P35462; max response, negative = inhibition, %; D3R cells, DiscoveRx beta-arrestin luminescence, antagonist mode; stronger effect = lower value; 360,000 tested, 2.5% active; AID 652054; in the data active = max response below about -50%; inconclusive = no clear call, values can overlap the other calls; note: % is set by controls: 0 for no effect and ±100 for the full control effect
# Target sequence (P35462 whole entry, looked up): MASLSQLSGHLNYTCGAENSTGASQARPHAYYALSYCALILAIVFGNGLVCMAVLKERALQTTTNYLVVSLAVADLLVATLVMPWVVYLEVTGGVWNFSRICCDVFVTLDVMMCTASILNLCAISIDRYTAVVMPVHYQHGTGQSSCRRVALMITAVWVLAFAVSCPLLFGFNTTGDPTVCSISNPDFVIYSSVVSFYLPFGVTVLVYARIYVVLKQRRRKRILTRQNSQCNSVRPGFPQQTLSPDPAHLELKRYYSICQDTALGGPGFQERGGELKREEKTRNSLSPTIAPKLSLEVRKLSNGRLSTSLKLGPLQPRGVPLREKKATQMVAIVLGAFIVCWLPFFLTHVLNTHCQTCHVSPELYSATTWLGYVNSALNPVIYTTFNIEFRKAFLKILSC
#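 Cells plated overnight at 1500 cells/well, then exposed to library compounds with dopamine controls for 90 minutes at 37 degrees C. DiscoveRx reagent added for 30–60 minutes at room temperature; luminescence read, quantitative HTS format.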
# Glioma ERSR ind: induces the endoplasmic reticulum stress response in human glioma cells; U87-MG GRP78 promoter luciferase reporter, 16 h; Potency, µM, inactives show at the top dose activation, most hits filed as activators; 420,000 tested, 0.02% active; AID 602332; note: potency is the fitted concentration of half-maximal effect; series mostly up to about 76 µM; % of control where 0% means no effect; nearly all actives have a fitted effect of over 35% in size
#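 Stably transfected U87-MG human glioma cells carrying a GRP78-based luminescent sensor were seeded at 1000 cells/well, pin-dosed with compounds and incubated 16 h. Luciferase reagent was then added, and end-point luminescence was read after 10 min at room temperature.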
# D3 ag: agonists of human D3 dopamine receptor; max activation, %; P35462; 410,000 tested, 0.58% active; D3R DiscoveRx beta-arrestin cells, luminescence, 90 min; in the data active = max activation above about 30%; note: 0% is about no effect
#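 Cells at 1500/well, incubated overnight, then treated with pinned compounds (dopamine as control) for 90 min at 37 degrees C. DiscoveRx reagent added for 30 - 60 minutes at room temperature; luminescence read.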
# Numbers without * were called inactive; ? = inconclusive; / = not tested or not shown. Unless noted, calls come from the whole dose curve; as a rule, active = well fitted curve in the direction sought with a large enough effect; inconclusive = small, poorly fitted or top-dose-only effect, or another doubt; inactive = no such curve, though single readings can be large; an effect the other way counts as inactive or inconclusive.
SMILES,Nrf2 ARE act,DRD3 antagonist,Glioma ERSR ind,D3 ag
O=[N+]([O-])c1ccc(O/N=[N+](\[O-])N2CCCCC2)c([N+](=O)[O-])c1,/,/,-2%,/
CN1CCN(c2nc(NCc3ccco3)nc(N)c2[N+](=O)[O-])CC1,7%,-80*,-2%,-18
Cc1ccc(-c2csc(C(O)(c3ccccc3)C(F)(F)F)n2)cc1C (configuration not stated),-1%,-27,-11%,-10
OCCCCCN=c1cc(-c2ccccc2)oc2ccc(Cl)cc12,29%,-2,6%,1
COc1ccc(/C(N)=N/OC(=O)CCCN2C(=O)c3ccccc3C2=O)cc1OC,0%,-8,-1%,41*
CN1CCN(C(=O)c2ccc(COc3ccc(Cl)cc3Cl)cc2)CC1,6%,-89*,0%,-22
COc1ccc(CCNc2ncnc3c2nnn3C)cc1,0%,/,-2%,-2
Cc1nn(-c2cc(N3CCCC3)ccc2[N+](=O)[O-])c(=O)c2ccccc12,0%,-59*,0%,-1
COc1ccc(Oc2ncc(CN3CCN(c4ccccc4)CC3)s2)cc1,0%,0,-3%,35*
CC(=O)Oc1ccccc1C(=O)C=Cc1cccc([N+](=O)[O-])c1,?,-56*,-11%,-20
COC(=O)c1cc(Cl)c(NC(=O)c2cc(OC)c(OC)c(OC)c2)cc1OC,0%,33,-4%,41*
Cc1cc(C(=O)CSc2ccc(F)cc2)cc(C)c1OC(=S)N(C)C,0%,34,-9%,3
CCC(c1nnnn1-c1c(C)cccc1C)N1CCN(c2cccc(C(F)(F)F)n2)CC1 (configuration not stated),0%,-68*,/,-13
C(=C\c1ccc2ccccc2n1)/c1cccnc1,/,/,-10%,/
CCOC(=O)/C=C/C(=O)Nc1ccc(S(=O)(=O)Nc2c(C)cc(C)cc2C)cc1,1%,?,-1%,1
CC(CNC(=O)c1cc2ccccn2n1)c1ccccc1 (configuration not stated),5%,/,2%,-7
Nc1cc(Cl)nc(N/N=C/c2c(O)ccc3ccccc23)n1,?,-146*,2%,0
O=C(NC1CCCC1)c1cn(C2CCCN(Cc3ccc4c(c3)OCCO4)C2)nn1 (configuration not stated),/,/,-5%,/
Cc1cc2ccccc2c(=O)n1CC(=O)N1CCN(c2cccc(Cl)c2)CC1,0%,-10,-1%,-1
CN(CC(=O)NCc1ccccc1)S(=O)(=O)c1ccc2c(c1)CCC(=O)N2,0%,9,-2%,1
COc1ccc(NC(=O)COc2ccc(-c3nn(C)c(=O)c4ccccc34)cc2)cc1,0%,-18,0%,-8
COc1ccc2c(c1)CC(C(=O)NCCN1CCN(c3cccc(C)c3C)CC1)CO2 (configuration not stated),-1%,/,-2%,47*
CC(C)C[C@@H](CNCC(=O)[C@H](C)NC(=O)c1[nH]cnc1C(=O)N[C@@H](C)CN)NC(=O)c1nc[nH]c1C(=O)N[C@@H](CC(=O)O)C(=O)O,-1%,-12,-5%,32*
CCCCC1=CC2=C(c3ccco3)C(=O)C(C)(OC(=O)c3ccc(OC)cc3)C(=O)C2=CN1C1CCCCC1 (configuration not stated),4%,-91*,-1%,-39
CN(C)c1ccc(/C=C/c2ccnc3ccc(O)cc23)cc1,/,/,-3%,/
SMILES,Nrf2 ARE act,DRD3 antagonist,Glioma ERSR ind,D3 ag
CCOC(=O)Nc1nnc(/C=C/c2ccc(OC)cc2)s1,5%,-56*,3%,-13
Cc1ncc2c(c1CNC(=O)CN1CCCC1)CCN(C(=O)c1ccc(F)cc1F)C2,/,/,-6%,/
COC(=O)C1CCN(c2nc(CN(C)C3CCOC3)nc3cc(OC)c(OC)cc23)CC1 (configuration not stated),/,/,-6%,/
CCOC(=O)c1c(NC(=O)CN2CCCc3ccccc32)sc(C)c1C,3%,-10,2%,6
Cc1[nH]nc(SCC(=O)N2CCC(C)CC2)c1[N+](=O)[O-],0%,-51*,0%,-2
CCN(CC)C(=O)[C@H]1C[C@H](CC(=O)NCCN2CCOCC2)C(=O)N2CCc3c([nH]c4ccc(Cl)cc34)[C@]12C,3%,0,0%,-19
COc1cc(OC)cc(C(=O)Nn2c(C)nc3ccccc3c2=O)c1,-1%,10,-4%,3
Oc1c(Cl)cc(Cl)cc1/C=N/c1nc(-c2ccc(Cl)cc2)cs1,-1%,-82*,-5%,-12
COc1cc(OC)cc(C(=O)N2CCC(N3CCN(c4ccccc4OC)CC3)CC2)c1,0%,-53*,-5%,0
CCCCNS(=O)(=O)CCNCc1ccc(OC)cc1,0%,-3,-2%,-50
Cc1cc(N/N=C/c2ccccc2O)nc(-c2ccccc2O)n1,13%,-131*,1%,-1
O=c1c(-c2ccc(O)cc2)coc2cc(O[C@@H]3O[C@H](CO)[C@H](O)[C@H](O)[C@H]3O)ccc12,/,/,-2%,/
OCCCn1c(C2CCCN2c2nc(-c3ccc(F)cc3)cs2)nc2cc(Cl)c(Cl)cc21 (configuration not stated),1%,-56*,1%,-44
C=C(C)CCC(C)N1CCC(n2nccc2NC(=O)CCCc2ccccc2)CC1 (configuration not stated),3%,-60*,-3%,5
COc1ccc(C=NCC2COc3ccccc3O2)cc1OC (configuration not stated),0%,-51*,-2%,-27
O=C(O)CCSc1nc2ccccc2s1,-2%,-72*,-14%,4
CC1CCN(C(=O)c2ncn3c2c(=O)[nH]c2ccccc23)CC1,-1%,9,1%,0
Cc1ccccc1Cn1ccn(-c2ccc(F)c(F)c2)c(=O)c1=O,1%,/,-3%,69*
CC(=O)C1=C(C)NC(=O)NC1c1ccccc1OCC(=O)NCCc1ccccc1 (configuration not stated),0%,-64*,-4%,5
NC(=O)c1cccc(-c2ccnc3c2CC(C(=O)NCCc2ccccc2)O3)c1 (configuration not stated),1%,2,4%,-1
Cc1ccc(C(=O)NCCc2nnc3n2CCN(Cc2ccnc4ccccc24)CC3)c(C)c1,/,/,-3%,/
CC(=O)Nc1cccc(NC(=O)c2ccccc2Cl)c1,-1%,-55*,-4%,-9
Cc1ccc(C2CC(C(F)(F)F)n3nc(C(=O)NCc4c(C)nn(C)c4C)c(Cl)c3N2)cc1 (configuration not stated),6%,30,-4%,34*
COc1cc([N+](=O)[O-])cc(/C=N/NC(=O)c2cc(-c3ccccc3)nc3ccccc23)c1O,0%,0,-4%,7
Cc1nc2c(=O)n(C)c(=O)[nH]c2n1Cc1ccccc1,0%,-62*,-1%,-2
SMILES,Nrf2 ARE act,DRD3 antagonist,Glioma ERSR ind,D3 ag
COc1ccccc1NC(=O)Cn1nc2c3cc(F)ccc3n(Cc3cccc(C)c3)cc-2c1=O,0%,/,-1%,3
CCN(CC)CCNC(=O)c1cc(Cl)c(N)cc1OC,2%,-117*,-1%,-90
CCC(Oc1ccccc1)C(=O)Nc1cc(C)on1 (configuration not stated),-1%,0,4%,-5
Cc1c(C(=O)N(C)C)sc(NC(=O)c2cc([N+](=O)[O-])cc([N+](=O)[O-])c2)c1C#N,0%,-91*,0%,-3
CN1CCN(C2=Cc3ccccc3Sc3cc(F)c(Cl)cc32)CC1,5%,?,-15%,1
CCCCCCCCCCCCN1[C@@H](CC(=O)O)c2cc(F)ccc2S1(=O)=O,0%,1,-1%,40*
COc1cc(C(CCN2CCCC(C)C2)c2c(OC)cc(OC)c3c(-c4ccccc4)cc(=O)oc23)cc(OC)c1OC (configuration not stated),7%,-51*,-3%,-30
